Measured values taken from PubChem BioAssay (Tox21).
Where “and” joins values, the source holds several entries; their conditions need not be identical. Equal values may be shown once. Inconclusive results are not listed. Entries that show only a call come without a potency. Where a structure was tested more than once in an assay, its records may differ in their call. Calls of active or inactive are those of the source. Unless noted, the call rests on the fitted dose curve; in most records, active means well fitted curve in the direction sought with a large enough effect in the repeat runs; inconclusive means weak or mixed curves; inactive means no such curve, though single readings can be large; an effect the other way counts as inactive or inconclusive.

Key:
[1] = qHTS assay to identify aromatase inhibitors - cell viability counter screen (AID 743084);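 further: cells stimulated with testosterone during compound exposure; nearly all actives have a fitted effect of over 55% in size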; further: potency means the concentration at half of the fitted maximal effect
[2] = qHTS assay to identify small molecule that activate the aryl hydrocarbon receptor (AhR) signaling pathway - cell viability counter screen (AID 743086); further: nearly all actives have a fitted effect of over 45% in size; further: potency means the concentration at half of the fitted maximal effect
Procedure, shortened: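 Cytotoxicity counter screen: CellTiter-Fluor signal (30 min, 37 C) in 4000 HepG2 cells/well carrying the DRE-luciferase reporter, following 24 h compound exposure at 37 C.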

[3] = target: Peroxisome proliferator-activated receptor gamma (Homo sapiens) (UniProt P37231); assay: qHTS assay to identify small molecule agonists of the peroxisome proliferator-activated receptor gamma (PPARg) signaling pathway (AID 743094; active means well fitted activation curve with a large enough effect in the signal ratio in the repeat runs, not every such curve was filed as active; the % refers to the signal ratio)
Procedure, shortened: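 Agonist activity was taken from a beta-lactamase reporter (FRET substrate, 1 h at room temperature) in HEK293H cells carrying a PPARg UAS-bla construct. Compounds in DMSO were incubated 17 h at 37C after a 5 h cell pre-incubation.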

[4] = qHTS assay for small molecule agonists of the antioxidant response element (ARE) signaling pathway - cell viability counter screen (AID 743203; calls by dose curve; further: nearly all actives have a fitted effect of over 55% in size; further: potency means the concentration at half of the fitted maximal effect)
Procedure, shortened: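 Viability counter screen: CellTiter-Glo luminescence, read after 30 min at room temperature, in ARE-bla HepG2 wells. Compound exposure lasted 16 h at 37C/5% CO2, following a 5 h pre-incubation of the cells after plating.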

[5] = qHTS assay for small molecule activators of the heat shock response signaling pathway - cell viability counter screen (AID 743209); further: nearly all actives have a fitted effect of over 50% in size
Procedure, shortened: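 Cytotoxicity counter screen run in the same wells as the heat-shock bla reporter assay: HeLa HSE-bla cells, 5 h compound exposure at 37 C, viability read by CellTiter-Glo luminescence.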

[6] = target: Peroxisome proliferator-activated receptor delta (Homo sapiens) (UniProt Q03181); assay: qHTS assay to identify small molecule agonists of the peroxisome proliferator-activated receptor delta (PPARd) signaling pathway (AID 743212; calls by dose curve;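 further: HEK293H cells with PPARd UAS beta-lactamase reporter GeneBLAzer system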)
Procedure, shortened: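 Steps: seed PPARd-bla HEK293H cells; incubate 5 h, 37 C, 5% CO2; add compounds in DMSO; incubate, 37 C; add LiveBLAzer B/G FRET substrate; hold 2 h at room temperature; measure fluorescence.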

[7] = target: Bile acid receptor (Homo sapiens) (UniProt Q96RI1); assay: qHTS assay to identify small molecule antagonists of the farnesoid-X-receptor (FXR) signaling pathway (AID 743217; active means well fitted inhibition curve with a large enough effect in the signal ratio in the repeat runs, not every such curve was filed as active; the % refers to the signal ratio)
Procedure, shortened: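 Antagonist mode: chenodeoxycholic acid at 50 uM final stimulates a UAS-driven beta-lactamase reporter in HEK 293T FXR-bla cells during 16 h, 37C compound exposure. Read-out is FRET substrate fluorescence after 2 h at room temperature.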

[8] = target: Bile acid receptor (Homo sapiens) (UniProt Q96RI1); assay: qHTS assay to identify small molecule agonists of the farnesoid-X-receptor (FXR) signaling pathway (AID 743220; active means well fitted activation curve with a large enough effect in the signal ratio in the repeat runs, not every such curve was filed as active; the % refers to the signal ratio)
Procedure, shortened: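 FXR-UAS-bla HEK 293T cells carrying a UAS-driven beta-lactamase reporter were plated for 5 h at 37C/5% CO2, then exposed to DMSO-dissolved Tox21 10K compounds for 16 h at 37C. A LiveBLAzer B/G FRET substrate was loaded for 2 h at room temperature before fluorescence reading.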

[9] = target: Vitamin D3 receptor (Homo sapiens) (UniProt P11473); assay: qHTS assay to identify small molecule agonists of the vitamin D receptor (VDR) signaling pathway (AID 743222; calls by dose curve)
Procedure, shortened: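 Agonist mode, beta-lactamase reporter: fluorescence from LiveBLAzer B/G FRET substrate (2 h, room temperature) read after 16 h compound treatment at 37 C of VDR-bla cells, which were pre-incubated 4 h after seeding.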

[10] = target: Vitamin D3 receptor (Homo sapiens) (UniProt P11473); assay: qHTS assay to identify small molecule antagonists of the vitamin D receptor (VDR) signaling pathway (AID 743223; active means well fitted inhibition curve with a large enough effect in the signal ratio in the repeat runs, not every such curve was filed as active; the % refers to the signal ratio)
Procedure, shortened: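 Agonist 1alpha,25-dihydroxyvitamin D3 (3 nM in well) was added with each compound to VDR-bla cells preincubated 4 h. Cells stood 16 h at 37C, then FRET substrate 2 h at room temperature; fluorescence intensity recorded.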

[11] = target: Peroxisome proliferator-activated receptor gamma (Homo sapiens) (UniProt P37231); assay: qHTS assay to identify small molecule antagonists of the peroxisome proliferator-activated receptor gamma (PPARg) signaling pathway (AID 743191; calls by dose curve; further: nearly all actives have a fitted effect of over 30% in size; further: potency means the concentration at half of the fitted maximal effect)
Procedure, shortened: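 Beta-lactamase reporter under UAS control in HEK293H PPARg-bla cells; compound treatment 17 h at 37C. Read-out: fluorescence intensity after 1 h room-temperature incubation with LiveBLAzer B/G FRET substrate.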

[12] = qHTS assay to identify small molecule antagonists of the peroxisome proliferator-activated receptor gamma (PPARg) signaling pathway - cell viability counter screen (AID 743194); details: Potency: co-treated with 50 nM rosiglitazone; further: nearly all actives have a fitted effect of over 55% in size; further: potency means the concentration at half of the fitted maximal effect
Procedure, shortened: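 Viability was measured as CellTiter-Glo luminescence in GeneBLAzer PPARg UAS-bla HEK293H cells. These cells had been exposed 17 h at 37 C to compounds together with rosiglitazone at 50 nM final, with the beta-lactamase readout taken in the same wells.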

[13] = qHTS assay to identify small molecule antagonists of the farnesoid-X-receptor (FXR) signaling pathway - cell viability counter screen (AID 743221; active means well fitted cell-killing curve with a large enough effect in the repeat runs, not every such curve was filed as active; further: nearly all actives have a fitted effect of over 50% in size; further: potency means the concentration at half of the fitted maximal effect)
Procedure, shortened: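 In GeneBLAzer FXR-UAS-bla HEK 293T cells stimulated with 50 uM chenodeoxycholic acid (final), compounds acted for 16 h at 37 C. Viability was assessed afterwards by CellTiter-Glo luminescence.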

[14] = qHTS assay for small molecule agonists of the antioxidant response element (ARE) signaling pathway (AID 743202; active means well fitted activation curve with a large enough effect in the signal ratio in the repeat runs, not every such curve was filed as active; the % refers to the signal ratio; further: potency means the concentration at half of the fitted maximal effect)
Procedure, shortened: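 Beta-lactamase reporter activity, read as fluorescence intensity, reflects ARE/Nrf2 pathway induction in HepG2 cells after 16 h compound exposure at 37 C; substrate loading was 2 h at room temperature.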

[15] = qHTS assay for small molecule activators of the heat shock response signaling pathway (AID 743210; active means well fitted activation curve with a large enough effect in the signal ratio in the repeat runs, with a control signal flat, not every such curve was filed as active; the % refers to the signal ratio;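 further: HeLa cells with beta-lactamase reporter driven by heat shock elements; series mostly up to about 63 µM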)
Procedure, shortened: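 Fluorescence from a cleaved B/G FRET substrate (2.5 h, room temp) reports HSE-driven beta-lactamase in HeLa cells treated 5 h at 37 C with DMSO-dissolved compounds.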

[16] = qHTS assay to identify small molecule antagonists of the peroxisome proliferator-activated receptor delta (PPARd) signaling pathway - cell viability counter screen (AID 743213); further: nearly all actives have a fitted effect of over 50% in size
Procedure, shortened: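 Same-well viability: cells pre-incubated 5 h, dosed with compound plus 300 nM L165041, kept 17 h at 37 C, FRET substrate 2 h RT, then CellTiter-Glo 30 min RT and luminescence.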

[17] = target: Peroxisome proliferator-activated receptor delta (Homo sapiens) (UniProt Q03181); assay: qHTS assay to identify small molecule antagonists of the peroxisome proliferator-activated receptor delta (PPARd) signaling pathway (AID 743215; active means well fitted inhibition curve with a large enough effect in the signal ratio in the repeat runs, not every such curve was filed as active; the % refers to the signal ratio;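 further: cells stimulated with agonist L165041 at 300 nM final during compound exposure; series mostly up to about 62 µM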)
Procedure, shortened: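 Agonist L165041 (300 nM final) added with compound to PPARd-bla HEK293H UAS-bla reporter cells; 17 h incubation at 37 C. Read-out: LiveBLAzer FRET substrate, 2 h at room temperature, fluorescence intensity.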

[18] = qHTS assay to identify small molecule agonists of the peroxisome proliferator-activated receptor delta (PPARd) signaling pathway - cell viability counter screen (AID 743211); further: nearly all actives have a fitted effect of over 55% in size; further: potency means the concentration at half of the fitted maximal effect
Procedure, shortened: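 Luminescent ATP viability assay (CellTiter-Glo, 30 min RT) in UAS-bla HEK293H cells carrying the PPAR delta reporter construct, 3000 cells/well, after a 17 h compound treatment at 37 C.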

[19] = qHTS assay to identify small molecule agonists of the farnesoid-X-receptor (FXR) signaling pathway - cell viability counter screen (AID 743218); further: nearly all actives have a fitted effect of over 45% in size; further: potency means the concentration at half of the fitted maximal effect
Procedure, shortened: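 Viability counter screen in the same wells: CellTiter-Glo luminescence, 30 min room-temperature incubation, measured after the beta-lactamase read. Cells were GeneBLAzer FXR-UAS-bla HEK 293T, compound-treated 16 h at 37C.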

[20] = target: Aryl hydrocarbon receptor (Homo sapiens) (UniProt P35869); assay: qHTS assay to identify small molecule that activate the aryl hydrocarbon receptor (AhR) signaling pathway (AID 743085);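 further: HG2L7.5c1 human HepG2 liver cells with stably integrated DRE-driven firefly reporter; series mostly up to about 70 µM; nearly all actives have a fitted effect of over 15% in size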
Procedure, shortened: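 24 h compound exposure, 37C, HepG2-derived HG2L7.5c1 cells with DRE-responsive luciferase. Readouts: fluorescence viability, then luminescence at room temperature after 30 min.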

Sequence of Peroxisome proliferator-activated receptor delta (Homo sapiens) (Q03181 whole entry, looked up): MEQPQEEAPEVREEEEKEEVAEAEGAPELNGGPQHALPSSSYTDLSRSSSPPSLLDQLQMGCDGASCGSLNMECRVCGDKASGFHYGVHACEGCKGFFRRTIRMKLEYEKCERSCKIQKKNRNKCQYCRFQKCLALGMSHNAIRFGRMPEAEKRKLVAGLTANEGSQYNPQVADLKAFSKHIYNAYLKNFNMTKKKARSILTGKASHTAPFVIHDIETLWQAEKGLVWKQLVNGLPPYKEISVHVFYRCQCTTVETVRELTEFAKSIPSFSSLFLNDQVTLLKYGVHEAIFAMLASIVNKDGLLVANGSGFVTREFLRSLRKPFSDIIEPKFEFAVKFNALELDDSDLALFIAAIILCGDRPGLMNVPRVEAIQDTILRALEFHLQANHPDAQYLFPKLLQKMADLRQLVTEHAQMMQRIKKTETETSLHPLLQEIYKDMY
Sequence of Vitamin D3 receptor (Homo sapiens) (P11473 whole entry, looked up): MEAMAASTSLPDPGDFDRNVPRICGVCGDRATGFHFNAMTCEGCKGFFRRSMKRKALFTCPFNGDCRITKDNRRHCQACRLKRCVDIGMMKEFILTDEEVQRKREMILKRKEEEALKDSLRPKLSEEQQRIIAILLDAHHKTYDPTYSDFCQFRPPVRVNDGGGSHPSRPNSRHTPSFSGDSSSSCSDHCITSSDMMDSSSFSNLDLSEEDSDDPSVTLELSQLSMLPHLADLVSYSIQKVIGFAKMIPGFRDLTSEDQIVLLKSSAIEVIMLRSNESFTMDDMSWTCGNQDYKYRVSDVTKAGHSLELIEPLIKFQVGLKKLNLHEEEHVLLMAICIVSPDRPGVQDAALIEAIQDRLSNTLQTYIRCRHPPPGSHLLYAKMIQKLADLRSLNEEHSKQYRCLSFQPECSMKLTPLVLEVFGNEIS
Sequence of Peroxisome proliferator-activated receptor gamma (Homo sapiens) (P37231 whole entry, looked up): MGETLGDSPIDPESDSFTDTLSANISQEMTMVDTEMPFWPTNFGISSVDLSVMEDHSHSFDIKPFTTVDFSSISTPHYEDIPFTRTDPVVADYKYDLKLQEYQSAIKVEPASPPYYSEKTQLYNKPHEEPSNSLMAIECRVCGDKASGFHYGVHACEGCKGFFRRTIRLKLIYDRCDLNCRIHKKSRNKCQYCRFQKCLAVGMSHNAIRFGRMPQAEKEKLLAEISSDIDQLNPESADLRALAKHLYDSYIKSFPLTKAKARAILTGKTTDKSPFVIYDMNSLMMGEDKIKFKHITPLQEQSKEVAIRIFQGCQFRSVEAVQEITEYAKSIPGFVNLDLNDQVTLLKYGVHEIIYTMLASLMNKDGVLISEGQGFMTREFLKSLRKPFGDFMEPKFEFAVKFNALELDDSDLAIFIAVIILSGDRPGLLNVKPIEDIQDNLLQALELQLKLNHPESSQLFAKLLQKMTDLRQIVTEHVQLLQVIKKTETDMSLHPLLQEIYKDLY
Sequence of Bile acid receptor (Homo sapiens) (Q96RI1 whole entry, looked up): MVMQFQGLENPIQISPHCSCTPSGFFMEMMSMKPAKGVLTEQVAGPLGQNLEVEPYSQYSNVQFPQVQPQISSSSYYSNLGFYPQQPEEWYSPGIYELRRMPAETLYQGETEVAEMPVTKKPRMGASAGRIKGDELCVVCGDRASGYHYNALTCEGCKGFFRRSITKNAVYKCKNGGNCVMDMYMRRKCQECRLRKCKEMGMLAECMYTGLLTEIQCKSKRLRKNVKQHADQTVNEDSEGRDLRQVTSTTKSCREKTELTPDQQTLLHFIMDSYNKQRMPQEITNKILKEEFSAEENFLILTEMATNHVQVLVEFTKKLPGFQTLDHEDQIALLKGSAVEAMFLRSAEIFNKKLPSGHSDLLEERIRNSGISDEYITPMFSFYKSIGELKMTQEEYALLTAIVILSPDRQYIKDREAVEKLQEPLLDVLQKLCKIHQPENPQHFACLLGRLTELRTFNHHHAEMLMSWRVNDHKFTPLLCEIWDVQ
Sequence of Aryl hydrocarbon receptor (Homo sapiens) (P35869 whole entry, looked up): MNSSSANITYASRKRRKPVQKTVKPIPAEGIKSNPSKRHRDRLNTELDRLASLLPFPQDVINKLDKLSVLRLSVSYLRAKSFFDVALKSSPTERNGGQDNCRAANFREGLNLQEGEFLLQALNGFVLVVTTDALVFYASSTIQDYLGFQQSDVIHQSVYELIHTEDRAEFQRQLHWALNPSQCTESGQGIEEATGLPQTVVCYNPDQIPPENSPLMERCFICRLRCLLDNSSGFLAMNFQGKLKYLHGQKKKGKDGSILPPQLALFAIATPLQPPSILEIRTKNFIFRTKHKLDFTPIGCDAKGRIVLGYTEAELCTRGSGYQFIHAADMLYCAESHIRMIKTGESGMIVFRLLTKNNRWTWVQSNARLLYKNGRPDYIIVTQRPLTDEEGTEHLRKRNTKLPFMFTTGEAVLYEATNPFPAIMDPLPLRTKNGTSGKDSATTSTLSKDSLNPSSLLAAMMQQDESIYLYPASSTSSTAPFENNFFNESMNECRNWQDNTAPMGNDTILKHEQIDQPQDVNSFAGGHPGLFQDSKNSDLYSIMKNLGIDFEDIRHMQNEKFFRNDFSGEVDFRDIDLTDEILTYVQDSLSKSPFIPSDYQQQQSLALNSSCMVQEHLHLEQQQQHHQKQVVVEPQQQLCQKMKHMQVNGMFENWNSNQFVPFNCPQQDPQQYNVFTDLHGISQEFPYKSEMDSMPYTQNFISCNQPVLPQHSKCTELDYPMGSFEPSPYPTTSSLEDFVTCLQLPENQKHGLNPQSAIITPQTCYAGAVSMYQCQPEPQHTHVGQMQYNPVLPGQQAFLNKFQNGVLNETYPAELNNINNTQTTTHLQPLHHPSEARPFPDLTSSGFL

O=[N+]([O-])c1ccc(F)c([N+](=O)[O-])c1
Potency [1]: inactive and 30.9 µM (active)
Potency [2]: inactive and 49 µM (active)
Potency [3]: inactive
Potency [4]: 30.9 µM (active)
Potency [5]: inactive
outcome [6]: inactive
Potency [7]: inactive
outcome [8]: inactive
outcome [9]: inactive
outcome [10]: inactive

CC(C)N(C(=O)COc1nnc(C(F)(F)F)s1)c1ccc(F)cc1
Potency [1]: inactive
Potency [2]: inactive
Potency [11]: 7.76 µM (active)
Potency [12]: inactive
Potency [4]: inactive
outcome [6]: inactive
outcome [8]: inactive
Potency [13]: inactive

Clc1ccc(C2(Cn3cncn3)CC(Br)CO2)c(Cl)c1 (stereo not given)
Potency [1]: inactive
Potency [3]: inactive
Potency [11]: inactive
Potency [12]: inactive
Potency [14]: inactive
Potency [4]: inactive
Potency [5]: inactive
outcome [15]: inactive
outcome [6]: inactive
Potency [16]: inactive
Potency [17]: inactive
outcome [8]: inactive
outcome [9]: inactive

Cc1ccccc1C(=O)Nc1cccc(OC(C)C)c1
Potency [1]: inactive
Potency [2]: inactive
Potency [11]: 49 µM (active)
Potency [4]: inactive
Potency [5]: inactive
outcome [15]: inactive
Potency [18]: inactive
outcome [6]: inactive
Potency [17]: inactive

C=CCOC(C)=O
Potency [1]: inactive
Potency [2]: inactive
Potency [12]: inactive
Potency [14]: inactive
Potency [4]: inactive
Potency [5]: inactive
outcome [15]: inactive
Potency [18]: inactive
Potency [16]: inactive
Potency [7]: inactive
Potency [19]: inactive
outcome [8]: inactive
Potency [13]: inactive
outcome [9]: inactive
outcome [10]: inactive

C[N+](C)(C)CCCl
Potency [1]: inactive
Potency [2]: inactive
Potency [12]: inactive
Potency [14]: inactive
Potency [4]: inactive
Potency [5]: inactive
outcome [15]: inactive
Potency [18]: inactive
outcome [6]: inactive
Potency [17]: inactive
outcome [10]: inactive

C=CC(=O)OCC(C)O (stereo not given)
Potency [20]: inactive
Potency [2]: inactive
Potency [11]: inactive
Potency [12]: inactive
Potency [14]: 8.91 µM (active)
Potency [4]: inactive
Potency [5]: inactive
outcome [15]: inactive
Potency [7]: inactive
outcome [8]: inactive
Potency [13]: inactive
outcome [9]: inactive

C/C(=C\c1ccccc1)[N+](=O)[O-]
Potency [1]: 21.7 µM (active)
Potency [12]: 21.9 µM (active)
Potency [4]: 15.4 µM (active)
Potency [18]: 19.5 µM (active)
Potency [19]: 13.8 µM (active)
Potency [13]: 43.6 µM (active)

CCO[C@H]1O[C@@H]2OC3(C)CC[C@H]4[C@H](C)CC[C@@H]([C@H]1C)[C@@]24OO3
Potency [11]: inactive
Potency [12]: inactive
Potency [4]: inactive
Potency [5]: inactive
outcome [15]: inactive
Potency [18]: inactive
outcome [6]: inactive
Potency [16]: inactive
Potency [7]: inactive
Potency [19]: inactive
outcome [8]: inactive
outcome [9]: inactive

C[C@@H]1CC[C@H]2[C@@H](C)C(=O)O[C@@H]3O[C@@]4(C)CC[C@@H]1[C@]32OO4
Potency [12]: inactive
Potency [4]: inactive
Potency [5]: inactive
outcome [15]: inactive
Potency [18]: inactive
Potency [16]: inactive
Potency [7]: inactive
outcome [8]: inactive
Potency [13]: inactive
outcome [9]: inactive

CO/N=C(/C(=O)OC)c1ccccc1COc1ccccc1C
Potency [20]: inactive
Potency [2]: inactive
Potency [12]: inactive
Potency [14]: 19.3 µM (active)
Potency [4]: inactive
Potency [5]: inactive
outcome [15]: inactive
Potency [18]: inactive
Potency [16]: inactive
Potency [19]: inactive
outcome [8]: inactive
Potency [13]: inactive
outcome [9]: inactive
outcome [10]: inactive

COP(=S)(OC)Oc1ccc([N+](=O)[O-])cc1Cl
Potency [2]: 61.1 µM (active)
Potency [3]: inactive
Potency [11]: inactive
Potency [12]: inactive
Potency [4]: inactive
Potency [5]: inactive
outcome [15]: inactive
outcome [6]: inactive
Potency [19]: inactive
Potency [13]: inactive
